PubChem BioAssay (NCI)
The panel holds about 83,000 compounds, 20% with a hit somewhere; the sample as a whole holds those more often.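 96-well plates, one dose, 48 hours. Percent growth reported; active if below 10.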 Calls of active or inactive are those of the source.

Columns and labels:
Assay in all cases: NCI-60 one-dose screen, 48 h (100 = growth as untreated, 0 = no growth, -100 = all killed)
Conditions in all cases: 10 µM unless noted
SK-MEL-2 melanoma = system: SK-MEL-2 melanoma
EKVX NSCLC = system: EKVX NSCLC
SN12C renal = system: SN12C renal
UO-31 renal = system: UO-31 renal
TK-10 renal = system: TK-10 renal
ACHN renal = system: ACHN renal
CAKI-1 renal = system: CAKI-1 renal
A498 renal = system: A498 renal
CCRF-CEM leukemia = system: CCRF-CEM leukemia

Measured: growth

CCN(CC)Cc1cccc(C(=O)OC)c1
inactive: SK-MEL-2 melanoma 100% | EKVX NSCLC 95.7% | SN12C renal 105% | UO-31 renal 103% | TK-10 renal 92.5% | ACHN renal 96.6% | CAKI-1 renal 97.2% | A498 renal 115% | CCRF-CEM leukemia 76.3%

COc1cccc(-c2nn(-c3ccccc3)cc2-c2ccnc(NCCNC(=O)Nc3ccccc3)c2)c1
inactive: SK-MEL-2 melanoma 46.8% | EKVX NSCLC 71.1% | SN12C renal 54% | UO-31 renal 39% | TK-10 renal 73.8% | ACHN renal 68.9% | CAKI-1 renal 64.9% | A498 renal 43.8%

Cc1ccc(Cl)c(NS(=O)(=O)c2ccc(-c3cnc(C4CC4)o3)cc2)c1
active: A498 renal -5.72%
inactive: SK-MEL-2 melanoma 56.9% | EKVX NSCLC 31.4% | SN12C renal 60.7% | UO-31 renal 44.3% | TK-10 renal 68.5% | ACHN renal 36% | CAKI-1 renal 36.6% | CCRF-CEM leukemia 14.1%

COc1ccc2cc(-c3cc(OC)c(OC)c(OC)c3)c(=O)oc2c1
inactive: SK-MEL-2 melanoma 62.3% | EKVX NSCLC 54.1% | SN12C renal 92.7% | UO-31 renal 87.7% | TK-10 renal 85.8% | ACHN renal 90.1% | CAKI-1 renal 79.3% | A498 renal 53% | CCRF-CEM leukemia 74.6%

COc1ccc2nc(NNC(=O)c3cnccn3)c3cccn3c2c1
inactive: SK-MEL-2 melanoma 46.1% | TK-10 renal 30.7%
active: EKVX NSCLC 2.79% | SN12C renal 8.52% | UO-31 renal -17% | ACHN renal -22.8% | CAKI-1 renal 4.46% | A498 renal -11.5% | CCRF-CEM leukemia 1.48%

C[n+]1cc2cc(C(N)=O)[nH]c3c(=N)c(Cl)c(N)c1c23
inactive: SK-MEL-2 melanoma 96.1% | EKVX NSCLC 101% | SN12C renal 53.6% | UO-31 renal 81.1% | TK-10 renal 73.9% | ACHN renal 39% | CAKI-1 renal 79.9% | A498 renal 71.9% | CCRF-CEM leukemia 37.6%

COc1cccc(-c2nn(-c3ccccc3)cc2-c2ccnc(NCCCNC(=O)c3ccc(F)cc3)c2)c1
inactive: SK-MEL-2 melanoma 51.6% | EKVX NSCLC 44.5% | SN12C renal 62.6% | UO-31 renal 40.5% | TK-10 renal 57.8% | ACHN renal 71% | CAKI-1 renal 52.4% | A498 renal 31%

O=C(CC(SCc1ccccc1)c1ccccc1)c1ccccc1 (stereo not given)
inactive: SK-MEL-2 melanoma 120% | EKVX NSCLC 82.4% | SN12C renal 98.8% | UO-31 renal 84.7% | TK-10 renal 87.3% | ACHN renal 99.6% | CAKI-1 renal 95.8% | A498 renal 81.8% | CCRF-CEM leukemia 95.9%

CCCCCCCCCCCCCCCCCCOc1ccc(CC(=O)OCC[N+]2(C)CCCC2)cc1
inactive: SK-MEL-2 melanoma 117% | EKVX NSCLC 100% | SN12C renal 97.9% | UO-31 renal 92.4% | TK-10 renal 98.4% | ACHN renal 96.8% | CAKI-1 renal 84.9% | A498 renal 116%

COc1cc(Cn2ncc3ccc(NC(=O)c4cc5ccccc5oc4=N)cc32)cc(OC)c1OC
inactive: SK-MEL-2 melanoma 88% | EKVX NSCLC 71.5% | SN12C renal 87.2% | UO-31 renal 51.3% | TK-10 renal 91.4% | ACHN renal 57.1% | CAKI-1 renal 82.4% | A498 renal 98.3% | CCRF-CEM leukemia 52.2%

CCn1c(C)nc2cc(C(N)=O)ccc21
inactive: SK-MEL-2 melanoma 96% | EKVX NSCLC 142% | SN12C renal 98.1% | UO-31 renal 91.5% | TK-10 renal 98% | ACHN renal 96.7% | CAKI-1 renal 143% | A498 renal 107% | CCRF-CEM leukemia 95.4%

O=c1[nH]ccc2nc(N3CCC(O)CC3)nc(Nc3ccc(N4CCOCC4)cc3)c12
inactive: SK-MEL-2 melanoma 69.3% | EKVX NSCLC 89% | SN12C renal 37.8% | UO-31 renal 38.2% | TK-10 renal 82.1% | ACHN renal 55.5% | CAKI-1 renal 26.3% | A498 renal 57.9% | CCRF-CEM leukemia 70.6%

CC(=O)C(C)Cc1cc2c(cc1C)C(C)(C)CCC2(C)C (stereo not given)
inactive: SK-MEL-2 melanoma 94.8% | EKVX NSCLC 94.4% | SN12C renal 103% | UO-31 renal 101% | TK-10 renal 100% | ACHN renal 104% | CAKI-1 renal 97.6% | A498 renal 108%

C#CCOc1nc(C)cc(C)c1C#N
inactive: SK-MEL-2 melanoma 111% | EKVX NSCLC 97.1% | SN12C renal 104% | UO-31 renal 86.5% | TK-10 renal 95.9% | ACHN renal 99.7% | CAKI-1 renal 90.6% | A498 renal 87.7% | CCRF-CEM leukemia 109%

Cc1ccc(Nc2nc(N)nc(CSCC(=O)NN)n2)cc1
inactive: SK-MEL-2 melanoma 109% | EKVX NSCLC 102% | SN12C renal 94.6% | UO-31 renal 88.2% | TK-10 renal 115% | ACHN renal 101% | CAKI-1 renal 89.8% | A498 renal 77.7%

COc1cccc(-c2nn(-c3ccccc3)cc2-c2ccnc(NCCCNC(=O)Nc3ccc(Cl)c(Cl)c3)c2)c1
active: SK-MEL-2 melanoma -53.9% | UO-31 renal -34.4% | A498 renal 4.95% | CCRF-CEM leukemia 1.35%
inactive: EKVX NSCLC 37.8% | SN12C renal 37.5% | TK-10 renal 45.7% | ACHN renal 32.9% | CAKI-1 renal 24%

COc1cccc(-c2nn(-c3ccccc3)cc2-c2ccnc(NCCNC(=O)c3ccccc3)c2)c1
inactive: SK-MEL-2 melanoma 84.7% | EKVX NSCLC 66.6% | SN12C renal 71.4% | UO-31 renal 49.7% | TK-10 renal 90.1% | ACHN renal 74.1% | CAKI-1 renal 68% | A498 renal 46.6%

Cc1cc(NCCCCNc2ccnc3cc(Cl)ccc23)nc(Nc2ccc(C(=O)N3CCCCC3)cc2)n1
active: SK-MEL-2 melanoma -63.1% | TK-10 renal -49.2% | ACHN renal -4.47% | CCRF-CEM leukemia -20%
inactive: EKVX NSCLC 41.1% | SN12C renal 29.6% | UO-31 renal 33.5% | CAKI-1 renal 79.5% | A498 renal 53.4%

O=C1/C(=C/c2ccc(Br)cc2)C=C(c2ccccc2)N1CCc1ccccc1
inactive: SK-MEL-2 melanoma 66% | EKVX NSCLC 40.1% | SN12C renal 50.1% | UO-31 renal 45% | TK-10 renal 12.6% | ACHN renal 13% | CAKI-1 renal 64.3% | A498 renal 50.8% | CCRF-CEM leukemia 101%

CC1OC(O[C@H]2/C=C/C=C/C=C/C=C/C=C/C=C/C=C/[C@H](C)[C@@H](O)[C@@H](C)[C@H](C)OC(=O)CC(O)CC(O)CCC(O)C(O)CC(O)C[C@]3(O)C[C@H](O)C(C(=O)O)C(C2)O3)C(O)[C@H](N)C1O (stereo not given in full)
active: EKVX NSCLC -14.3% | SN12C renal -84.1% | UO-31 renal -94.3% | TK-10 renal -40.7% | ACHN renal -80.3% | A498 renal 9.81%
inactive: SK-MEL-2 melanoma 57.6% | CAKI-1 renal 36.1% | CCRF-CEM leukemia 36.8%

Cc1cc(NCc2cc(Nc3ccnc4cc(Cl)ccc34)ccc2F)nc(N2CCN(C)CC2)n1
active: SK-MEL-2 melanoma -70.7% | UO-31 renal -8.37% | TK-10 renal -16% | ACHN renal 5.12% | A498 renal -26.8% | CCRF-CEM leukemia -13.5%
inactive: EKVX NSCLC 31% | SN12C renal 36.8% | CAKI-1 renal 61.8%

COc1cccc(C(=O)NCCCNc2cc(-c3cn(-c4ccccc4)nc3-c3cccc(OC)c3)ccn2)c1
inactive: SK-MEL-2 melanoma 70.2% | EKVX NSCLC 60.1% | SN12C renal 61.1% | UO-31 renal 26.6% | TK-10 renal 55.2% | ACHN renal 60.9% | CAKI-1 renal 65.4% | A498 renal 49.2% | CCRF-CEM leukemia 24.7%

COc1ccc(NC(=O)c2nc(-c3cc(OC)c(OC)c(OC)c3)n(-c3cccc4ccccc34)n2)cc1OC
inactive: SK-MEL-2 melanoma 43.7% | EKVX NSCLC 44.6% | SN12C renal 52.9% | TK-10 renal 44.8% | ACHN renal 30.6% | CAKI-1 renal 20.1% | A498 renal 42.6%
active: UO-31 renal 6.34%

CCCCCc1nc2c(c3c1CCCC3)CCCC2
inactive: SK-MEL-2 melanoma 80% | EKVX NSCLC 77.1% | SN12C renal 93.3% | UO-31 renal 47% | TK-10 renal 77.2% | ACHN renal 82.9% | CAKI-1 renal 60.9% | A498 renal 84.3%

COc1cc2ncn3c(=O)c4c5c(sc4nc3c2cc1OC)CCCC5
inactive: SK-MEL-2 melanoma 91.4% | EKVX NSCLC 83.2% | SN12C renal 109% | UO-31 renal 95.7% | TK-10 renal 140% | ACHN renal 103% | CAKI-1 renal 92.5% | A498 renal 112%

Cc1cc(NCc2cc(Nc3ccnc4cc(Cl)ccc34)ccc2F)nc(N2CCN(c3ccccc3)CC2)n1
active: CCRF-CEM leukemia -7.8%
inactive: SK-MEL-2 melanoma 84.5% | EKVX NSCLC 64.8% | SN12C renal 49.9% | UO-31 renal 36.1% | TK-10 renal 88.7% | ACHN renal 69.2% | CAKI-1 renal 72.3% | A498 renal 14.1%

CCN1CCN(c2cc(C)nc(NCc3cc(Nc4ccnc5cc(Cl)ccc45)ccc3F)n2)CC1
inactive: SK-MEL-2 melanoma 104% | EKVX NSCLC 59.6% | SN12C renal 64.3% | UO-31 renal 69.1% | TK-10 renal 99.8% | ACHN renal 34.9% | CAKI-1 renal 87.8% | A498 renal 36.2% | CCRF-CEM leukemia 16.6%

C[n+]1cccc(CC(=O)NO)c1
inactive: SK-MEL-2 melanoma 100% | EKVX NSCLC 102% | SN12C renal 94.7% | UO-31 renal 97.3% | TK-10 renal 94.8% | ACHN renal 98.4% | CAKI-1 renal 104% | A498 renal 115%

CN(C)c1ccc(-c2ccc3[nH]c(=O)nc(-c4ccccc4)c3c2)cn1
inactive: SK-MEL-2 melanoma 22.8% | EKVX NSCLC 58.5% | SN12C renal 50.7% | UO-31 renal 53% | TK-10 renal 82.8% | ACHN renal 47.9% | CAKI-1 renal 49.6% | A498 renal 52.3%
